Data: paper PMC7862700, “An all-to-all approach to the identification of sequence-specific readers for epigenetic DNA modifications on cytosine”

Columns and labels:
Assay in all cases: DAPPL (digital affinity profiling via proximity ligation, sequencing); 10 mM Tris-HCl pH 7.5, 50 mM NaCl, 1 mM DTT, 4% glycerol, room temperature, 30 min; GST-TFs on glutathione beads, 16-mer random dsDNA library, 0.1% formaldehyde crosslink after washing; high values mean tight binding
Conditions in all cases: protein: recombinant; tags: N-terminal GST; dsDNA, one strand shown
FEV = target: T1, FEV (Homo sapiens, UniProt Q99581 1-238)
T1 sequence: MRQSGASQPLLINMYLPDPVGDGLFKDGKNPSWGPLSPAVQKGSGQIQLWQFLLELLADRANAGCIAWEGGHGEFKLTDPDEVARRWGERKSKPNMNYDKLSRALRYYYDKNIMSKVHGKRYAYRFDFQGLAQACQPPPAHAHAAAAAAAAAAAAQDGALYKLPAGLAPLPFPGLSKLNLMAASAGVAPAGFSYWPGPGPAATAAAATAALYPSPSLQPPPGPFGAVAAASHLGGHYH
Outline: (§1)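 After expression in yeast as GST fusions, human transcription factors were bound to glutathione beads, DNA-barcoded and mixed with a tag-only sample. The pools were incubated with 200 nmole of a 16-mer random double-stranded DNA library in Tris/NaCl/DTT/glycerol buffer (30 min, room temperature), washed and crosslinked with 0.1% formaldehyde. Proximity ligation with BsaI/T4 ligase ran for 1 h at 37 °C, before PCR amplification and sequencing on an Illumina NextSeq500. Binding signal is a hexamer's read frequency for a factor divided by its frequency for the tag-only sample.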

ETV5 = ETV5 (Homo sapiens, UniProt P41161 1-510)
Outline: as §1

SPIC = target: T2, SPIC (Homo sapiens, UniProt Q8N5J4 1-248)
T2 sequence: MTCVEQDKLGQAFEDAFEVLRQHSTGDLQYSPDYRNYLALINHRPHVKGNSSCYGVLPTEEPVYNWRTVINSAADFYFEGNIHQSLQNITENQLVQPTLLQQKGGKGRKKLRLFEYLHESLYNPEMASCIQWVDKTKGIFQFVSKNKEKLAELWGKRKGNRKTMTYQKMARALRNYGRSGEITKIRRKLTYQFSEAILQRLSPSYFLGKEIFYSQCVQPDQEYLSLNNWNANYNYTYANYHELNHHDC
Outline: as §1

ELF4 = ELF4 (Homo sapiens, UniProt Q99607 1-663)
Outline: as §1

ELK4 = target: T3, ELK4 (Homo sapiens, UniProt P28324-2 1-405)
T3 sequence: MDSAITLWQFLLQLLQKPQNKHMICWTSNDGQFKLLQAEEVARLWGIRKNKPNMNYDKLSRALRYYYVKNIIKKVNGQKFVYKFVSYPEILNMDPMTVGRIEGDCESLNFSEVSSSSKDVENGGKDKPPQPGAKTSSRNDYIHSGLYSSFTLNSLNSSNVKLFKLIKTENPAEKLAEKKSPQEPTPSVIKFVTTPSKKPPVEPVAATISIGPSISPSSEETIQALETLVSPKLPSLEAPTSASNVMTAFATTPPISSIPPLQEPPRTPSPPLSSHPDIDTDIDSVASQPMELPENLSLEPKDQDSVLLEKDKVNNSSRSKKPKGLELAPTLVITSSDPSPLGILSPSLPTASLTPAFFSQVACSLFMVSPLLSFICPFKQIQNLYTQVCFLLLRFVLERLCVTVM
Outline: as §1

ETV2 = target: T4, ETV2 (Homo sapiens, UniProt O00321 1-342)
T4 sequence: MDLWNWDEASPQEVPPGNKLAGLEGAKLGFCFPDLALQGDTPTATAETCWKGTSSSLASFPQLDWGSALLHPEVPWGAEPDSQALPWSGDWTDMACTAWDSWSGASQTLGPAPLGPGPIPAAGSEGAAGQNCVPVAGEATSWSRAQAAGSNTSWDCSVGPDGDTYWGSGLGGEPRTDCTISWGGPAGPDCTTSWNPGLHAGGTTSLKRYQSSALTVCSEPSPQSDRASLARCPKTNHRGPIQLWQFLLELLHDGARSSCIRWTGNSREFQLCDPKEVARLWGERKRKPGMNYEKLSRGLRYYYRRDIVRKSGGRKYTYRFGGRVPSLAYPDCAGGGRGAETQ
Outline: as §1

CRX = CRX (Homo sapiens, UniProt O43186 1-299)
Outline: as §1

ETV1 = ETV1 (Homo sapiens, UniProt P50549 1-477)
Outline: as §1

ERF = target: T5, ERF (Homo sapiens, UniProt P50548 1-548)
T5 sequence: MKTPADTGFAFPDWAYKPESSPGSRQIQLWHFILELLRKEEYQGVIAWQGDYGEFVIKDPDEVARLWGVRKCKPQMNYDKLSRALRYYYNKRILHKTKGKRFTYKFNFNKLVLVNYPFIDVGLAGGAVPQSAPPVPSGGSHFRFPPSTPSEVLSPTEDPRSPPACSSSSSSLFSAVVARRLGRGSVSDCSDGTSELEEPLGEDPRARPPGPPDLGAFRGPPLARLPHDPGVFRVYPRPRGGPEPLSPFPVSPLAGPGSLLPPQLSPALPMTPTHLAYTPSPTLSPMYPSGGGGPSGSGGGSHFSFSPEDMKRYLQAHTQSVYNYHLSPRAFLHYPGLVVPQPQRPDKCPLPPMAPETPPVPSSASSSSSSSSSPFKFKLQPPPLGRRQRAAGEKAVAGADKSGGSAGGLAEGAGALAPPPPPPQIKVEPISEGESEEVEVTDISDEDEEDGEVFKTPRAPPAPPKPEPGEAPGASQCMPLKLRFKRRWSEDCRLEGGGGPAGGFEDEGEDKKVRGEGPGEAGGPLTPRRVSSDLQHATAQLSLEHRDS
Outline: as §1

ETV3L = target: T6, ETV3L (Homo sapiens, UniProt Q6ZN32 1-361)
T6 sequence: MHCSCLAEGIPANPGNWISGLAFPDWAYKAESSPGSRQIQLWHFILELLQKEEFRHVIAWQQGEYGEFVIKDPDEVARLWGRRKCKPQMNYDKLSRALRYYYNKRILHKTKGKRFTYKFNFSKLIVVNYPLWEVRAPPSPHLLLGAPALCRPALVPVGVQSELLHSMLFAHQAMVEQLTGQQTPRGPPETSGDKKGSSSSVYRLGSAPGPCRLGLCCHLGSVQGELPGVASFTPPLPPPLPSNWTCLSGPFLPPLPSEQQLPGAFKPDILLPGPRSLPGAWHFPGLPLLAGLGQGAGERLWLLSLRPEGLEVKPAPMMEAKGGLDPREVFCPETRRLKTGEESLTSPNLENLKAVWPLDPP
Outline: as §1

ETS2 = target: T7, ETS2 (Homo sapiens, UniProt P15036 1-469)
T7 sequence: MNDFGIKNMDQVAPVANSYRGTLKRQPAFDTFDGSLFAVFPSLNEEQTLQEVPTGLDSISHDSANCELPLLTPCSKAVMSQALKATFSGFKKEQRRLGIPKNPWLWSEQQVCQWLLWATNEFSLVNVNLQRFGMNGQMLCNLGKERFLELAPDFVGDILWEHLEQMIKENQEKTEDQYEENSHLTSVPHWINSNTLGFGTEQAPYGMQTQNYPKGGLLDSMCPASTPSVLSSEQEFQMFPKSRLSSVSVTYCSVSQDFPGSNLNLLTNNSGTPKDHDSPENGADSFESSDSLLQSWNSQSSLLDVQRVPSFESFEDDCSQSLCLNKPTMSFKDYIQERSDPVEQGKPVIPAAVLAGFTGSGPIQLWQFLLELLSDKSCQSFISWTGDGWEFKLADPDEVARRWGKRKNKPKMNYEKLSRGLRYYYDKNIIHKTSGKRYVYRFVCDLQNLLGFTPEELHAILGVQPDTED
Outline: as §1

SPDEF = target: T8, SPDEF (Homo sapiens, UniProt O95238 1-335)
T8 sequence: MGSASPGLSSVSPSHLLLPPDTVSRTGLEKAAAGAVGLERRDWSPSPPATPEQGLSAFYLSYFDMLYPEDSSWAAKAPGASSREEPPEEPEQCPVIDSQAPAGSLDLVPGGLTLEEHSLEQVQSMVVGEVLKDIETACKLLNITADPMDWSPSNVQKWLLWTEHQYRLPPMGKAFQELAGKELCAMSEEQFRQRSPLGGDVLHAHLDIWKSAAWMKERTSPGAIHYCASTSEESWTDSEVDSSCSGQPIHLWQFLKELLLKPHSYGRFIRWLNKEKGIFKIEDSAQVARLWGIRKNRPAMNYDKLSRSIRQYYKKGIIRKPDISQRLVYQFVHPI
Outline: as §1

ETV7 = target: T9, ETV7 (Homo sapiens, UniProt Q9Y603 1-341)
T9 sequence: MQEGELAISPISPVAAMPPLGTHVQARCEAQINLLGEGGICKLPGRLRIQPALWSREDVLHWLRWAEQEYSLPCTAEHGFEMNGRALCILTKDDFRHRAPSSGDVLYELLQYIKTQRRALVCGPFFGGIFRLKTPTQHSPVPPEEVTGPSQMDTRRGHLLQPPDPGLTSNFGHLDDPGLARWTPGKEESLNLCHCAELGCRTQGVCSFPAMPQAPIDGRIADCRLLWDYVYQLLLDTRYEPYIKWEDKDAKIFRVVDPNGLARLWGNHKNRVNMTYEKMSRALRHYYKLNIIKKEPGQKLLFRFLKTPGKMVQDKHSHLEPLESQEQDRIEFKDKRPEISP
Outline: as §1

ELF5 = target: T10, ELF5 (Homo sapiens, UniProt Q9UKW6-2 1-255)
T10 sequence: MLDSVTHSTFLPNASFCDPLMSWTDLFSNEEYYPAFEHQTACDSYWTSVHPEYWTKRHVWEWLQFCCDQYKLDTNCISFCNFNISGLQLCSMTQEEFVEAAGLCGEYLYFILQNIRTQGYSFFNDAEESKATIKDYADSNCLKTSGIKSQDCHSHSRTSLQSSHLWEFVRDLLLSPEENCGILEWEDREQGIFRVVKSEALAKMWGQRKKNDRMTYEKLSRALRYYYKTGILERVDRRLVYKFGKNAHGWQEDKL
Outline: as §1

ETV3 = target: T11, ETV3 (Homo sapiens, UniProt P41162-2 1-143)
T11 sequence: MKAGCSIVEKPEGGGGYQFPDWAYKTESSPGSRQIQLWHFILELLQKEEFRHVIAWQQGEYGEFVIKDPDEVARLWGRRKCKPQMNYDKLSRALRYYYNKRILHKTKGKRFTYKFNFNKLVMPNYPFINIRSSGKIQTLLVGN
Outline: as §1

ETV6 = ETV6 (Homo sapiens, UniProt P41212 1-452)
Outline: as §1

ELF3 = target: T12, ELF3 (Homo sapiens, UniProt P78545 1-371)
T12 sequence: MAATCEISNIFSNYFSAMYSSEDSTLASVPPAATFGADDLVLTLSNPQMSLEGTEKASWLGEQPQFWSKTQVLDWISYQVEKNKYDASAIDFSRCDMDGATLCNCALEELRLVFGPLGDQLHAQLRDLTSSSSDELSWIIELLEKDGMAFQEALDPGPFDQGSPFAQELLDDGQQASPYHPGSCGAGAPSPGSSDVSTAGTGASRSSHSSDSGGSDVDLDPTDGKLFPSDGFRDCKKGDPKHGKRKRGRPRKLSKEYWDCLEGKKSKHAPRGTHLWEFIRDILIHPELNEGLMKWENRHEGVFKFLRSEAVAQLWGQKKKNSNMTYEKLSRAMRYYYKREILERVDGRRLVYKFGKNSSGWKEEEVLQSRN
Outline: as §1

ETV5, sequence (P41161 whole entry): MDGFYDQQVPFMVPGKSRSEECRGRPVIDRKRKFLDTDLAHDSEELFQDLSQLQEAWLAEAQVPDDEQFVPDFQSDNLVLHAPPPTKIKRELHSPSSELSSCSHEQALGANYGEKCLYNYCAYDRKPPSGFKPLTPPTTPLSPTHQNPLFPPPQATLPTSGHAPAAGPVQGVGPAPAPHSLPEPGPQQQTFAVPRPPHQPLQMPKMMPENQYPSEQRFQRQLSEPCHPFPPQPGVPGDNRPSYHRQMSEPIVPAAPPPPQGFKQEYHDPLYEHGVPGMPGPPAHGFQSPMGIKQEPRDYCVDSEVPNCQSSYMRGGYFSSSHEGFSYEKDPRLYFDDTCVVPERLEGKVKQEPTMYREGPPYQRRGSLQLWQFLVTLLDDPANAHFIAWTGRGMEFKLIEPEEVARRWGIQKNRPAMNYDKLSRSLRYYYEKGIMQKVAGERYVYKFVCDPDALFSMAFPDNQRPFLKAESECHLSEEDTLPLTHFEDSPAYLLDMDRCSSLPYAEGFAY
ELF4, sequence (Q99607 whole entry): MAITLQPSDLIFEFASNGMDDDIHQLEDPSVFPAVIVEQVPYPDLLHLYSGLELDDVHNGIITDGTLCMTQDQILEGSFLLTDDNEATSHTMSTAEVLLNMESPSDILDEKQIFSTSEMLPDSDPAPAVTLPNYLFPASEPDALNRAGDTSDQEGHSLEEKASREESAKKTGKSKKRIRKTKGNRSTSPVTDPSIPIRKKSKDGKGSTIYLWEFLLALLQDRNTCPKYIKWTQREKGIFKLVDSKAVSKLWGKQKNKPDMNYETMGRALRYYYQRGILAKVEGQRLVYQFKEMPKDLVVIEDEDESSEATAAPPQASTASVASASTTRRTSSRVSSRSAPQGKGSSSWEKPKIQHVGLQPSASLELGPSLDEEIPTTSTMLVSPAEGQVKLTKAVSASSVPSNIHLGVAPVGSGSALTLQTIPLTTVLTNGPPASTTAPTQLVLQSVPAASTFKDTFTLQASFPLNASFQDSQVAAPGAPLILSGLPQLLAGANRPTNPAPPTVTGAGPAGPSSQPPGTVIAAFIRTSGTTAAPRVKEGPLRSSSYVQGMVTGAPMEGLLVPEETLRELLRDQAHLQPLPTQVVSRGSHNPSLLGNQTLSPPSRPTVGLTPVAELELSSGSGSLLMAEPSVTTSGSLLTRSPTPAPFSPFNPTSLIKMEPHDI
ETV6, sequence (P41212 whole entry): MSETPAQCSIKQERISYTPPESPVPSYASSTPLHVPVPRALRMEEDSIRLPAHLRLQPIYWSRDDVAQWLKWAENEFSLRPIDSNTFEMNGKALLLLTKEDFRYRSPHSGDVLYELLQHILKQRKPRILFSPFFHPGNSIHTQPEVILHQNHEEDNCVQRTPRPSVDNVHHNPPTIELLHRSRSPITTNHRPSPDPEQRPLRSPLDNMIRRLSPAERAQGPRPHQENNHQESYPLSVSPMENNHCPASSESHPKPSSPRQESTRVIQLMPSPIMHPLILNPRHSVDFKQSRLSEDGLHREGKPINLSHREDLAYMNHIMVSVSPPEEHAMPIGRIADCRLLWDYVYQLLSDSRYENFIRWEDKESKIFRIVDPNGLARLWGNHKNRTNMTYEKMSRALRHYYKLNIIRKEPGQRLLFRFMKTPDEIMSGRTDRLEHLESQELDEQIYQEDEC
ETV1, sequence (P50549 whole entry): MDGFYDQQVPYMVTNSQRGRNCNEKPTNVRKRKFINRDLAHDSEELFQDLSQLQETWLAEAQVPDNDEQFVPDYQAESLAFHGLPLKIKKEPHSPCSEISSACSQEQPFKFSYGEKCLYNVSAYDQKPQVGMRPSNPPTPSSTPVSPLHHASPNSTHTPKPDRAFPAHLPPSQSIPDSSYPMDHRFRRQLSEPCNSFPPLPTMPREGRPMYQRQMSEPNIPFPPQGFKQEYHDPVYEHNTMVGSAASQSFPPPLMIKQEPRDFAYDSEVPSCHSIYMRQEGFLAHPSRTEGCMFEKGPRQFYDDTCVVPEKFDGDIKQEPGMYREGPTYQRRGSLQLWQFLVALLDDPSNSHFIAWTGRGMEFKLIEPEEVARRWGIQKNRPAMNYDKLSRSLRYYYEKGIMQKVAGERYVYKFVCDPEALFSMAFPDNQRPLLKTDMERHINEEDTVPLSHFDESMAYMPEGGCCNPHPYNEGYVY
CRX, sequence (O43186 whole entry): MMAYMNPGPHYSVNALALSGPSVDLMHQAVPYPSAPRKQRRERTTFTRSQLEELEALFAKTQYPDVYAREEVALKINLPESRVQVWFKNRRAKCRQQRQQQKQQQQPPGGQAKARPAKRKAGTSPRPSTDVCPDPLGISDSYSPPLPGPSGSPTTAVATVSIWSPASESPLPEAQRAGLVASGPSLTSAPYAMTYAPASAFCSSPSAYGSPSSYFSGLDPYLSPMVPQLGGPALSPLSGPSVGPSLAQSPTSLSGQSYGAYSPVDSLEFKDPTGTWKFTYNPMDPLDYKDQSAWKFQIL

Row | Sequence | binding signal (FEV) | binding signal (ETV5) | binding signal (SPIC) | binding signal (ELF4) | binding signal (ELK4) | binding signal (ETV2) | binding signal (CRX) | binding signal (ETV1) | binding signal (ERF) | binding signal (ETV3L) | binding signal (ETS2) | binding signal (SPDEF) | binding signal (ETV7) | binding signal (ELF5) | binding signal (ETV3) | binding signal (ETV6) | binding signal (ELF3)
1 | CCGTAT | 1.14 fold enrichment (6-mer frequency, TF over GST control) | 1.23 fold enrichment (6-mer frequency, TF over GST control) | 1.29 fold enrichment (6-mer frequency, TF over GST control) | 1.17 fold enrichment (6-mer frequency, TF over GST control) | 1.27 fold enrichment (6-mer frequency, TF over GST control) | 1.34 fold enrichment (6-mer frequency, TF over GST control) | 1 fold enrichment (6-mer frequency, TF over GST control) | 1.19 fold enrichment (6-mer frequency, TF over GST control) | 1.19 fold enrichment (6-mer frequency, TF over GST control) | 1.17 fold enrichment (6-mer frequency, TF over GST control) | 1.18 fold enrichment (6-mer frequency, TF over GST control) | 1.41 fold enrichment (6-mer frequency, TF over GST control) | 1.09 fold enrichment (6-mer frequency, TF over GST control) | 1.31 fold enrichment (6-mer frequency, TF over GST control) | 1.38 fold enrichment (6-mer frequency, TF over GST control) | 1.24 fold enrichment (6-mer frequency, TF over GST control) | –
2 | GCTGAC | 1.12 fold enrichment (6-mer frequency, TF over GST control) | 1.03 fold enrichment (6-mer frequency, TF over GST control) | 1.1 fold enrichment (6-mer frequency, TF over GST control) | 1.1 fold enrichment (6-mer frequency, TF over GST control) | 1.05 fold enrichment (6-mer frequency, TF over GST control) | 1.38 fold enrichment (6-mer frequency, TF over GST control) | – | 1.03 fold enrichment (6-mer frequency, TF over GST control) | 1.08 fold enrichment (6-mer frequency, TF over GST control) | 1.09 fold enrichment (6-mer frequency, TF over GST control) | 1.11 fold enrichment (6-mer frequency, TF over GST control) | – | 1.12 fold enrichment (6-mer frequency, TF over GST control) | 1.05 fold enrichment (6-mer frequency, TF over GST control) | 1.17 fold enrichment (6-mer frequency, TF over GST control) | 1 fold enrichment (6-mer frequency, TF over GST control) | 1.27 fold enrichment (6-mer frequency, TF over GST control)
3 | CACCAA | 1.12 fold enrichment (6-mer frequency, TF over GST control) | 1.1 fold enrichment (6-mer frequency, TF over GST control) | 1.12 fold enrichment (6-mer frequency, TF over GST control) | 1.12 fold enrichment (6-mer frequency, TF over GST control) | 1.13 fold enrichment (6-mer frequency, TF over GST control) | 1.12 fold enrichment (6-mer frequency, TF over GST control) | – | 1.01 fold enrichment (6-mer frequency, TF over GST control) | 1.18 fold enrichment (6-mer frequency, TF over GST control) | 1.06 fold enrichment (6-mer frequency, TF over GST control) | – | 1.03 fold enrichment (6-mer frequency, TF over GST control) | – | 1.03 fold enrichment (6-mer frequency, TF over GST control) | 1.1 fold enrichment (6-mer frequency, TF over GST control) | 1.07 fold enrichment (6-mer frequency, TF over GST control) | 1.1 fold enrichment (6-mer frequency, TF over GST control)
